Measurements from PubChem BioAssay AID1159580 (chemical genetic matrix, 2015).
Hit rate of the full screen: of about 5,500 compounds, about 2,000 (36%) were called active. Roughly 18% stayed inconclusive and do not appear here. Cut-off read from the data, not from the text of the source: active = normalized growth mostly below about 0.91 (no sharp cut-off); inconclusive = no clear call, values can overlap the other calls; inactive = mostly above about 0.92. Some of the results follow.

Assay: chemical genetic growth profiling, strain panel (AID 1159580);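 note: tested at 20 µM; growth read once vehicle control cultures reached saturation at 30 °C; 1 = growth at the plate median or of vehicle wells; lower values mean less growth of the strain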
Settings: growth OD

Measured: normalized growth

CC(C)[C@]12O[C@H]1[C@@H]1O[C@@]13[C@@]1(C)CCC4=C(COC4=O)[C@@H]1C[C@@H]1O[C@@]13C2=O
inactive: S. cerevisiae deletion strains, locus YAL013W, strain DEP1, stronger effect = lower value 1.01 | S. cerevisiae deletion strains, locus YBR021W, strain FUR4, stronger effect = lower value 0.991 | S. cerevisiae deletion strains, locus YBR229C, strain ROT2, stronger effect = lower value 1.01 | S. cerevisiae deletion strains, locus YCL029C, strain bik1, stronger effect = lower value 0.998 | S. cerevisiae deletion strains, locus YDL035C, strain GPR1, stronger effect = lower value 1.01 | S. cerevisiae deletion strains, locus YDL074C, strain BRE1, stronger effect = lower value 1.03 | S. cerevisiae deletion strains, locus YDL101C, strain DUN1, stronger effect = lower value 1.02 | S. cerevisiae deletion strains, locus YDL134C, strain PPH21, stronger effect = lower value 1.01 | S. cerevisiae deletion strains, locus YDL185W, strain tfp1, stronger effect = lower value 1 | S. cerevisiae deletion strains, locus YDL192W, strain arf1, stronger effect = lower value 0.994 | S. cerevisiae deletion strains, locus YDR101C, strain arx1, stronger effect = lower value 0.977 | S. cerevisiae deletion strains, locus YDR150W, strain NUM1, stronger effect = lower value 1.02 | S. cerevisiae deletion strains, locus YDR162C, strain NBP2, stronger effect = lower value 1.02 | S. cerevisiae deletion strains, locus YDR318W, strain mcm21, stronger effect = lower value 0.979 | S. cerevisiae deletion strains, locus YDR388W, stronger effect = lower value 0.996 | S. cerevisiae deletion strains, locus YDR502C, strain sam2, stronger effect = lower value 1.01 | S. cerevisiae deletion strains, locus YEL061C, strain CIN8, stronger effect = lower value 1.01 | S. cerevisiae deletion strains, locus YER110C, stronger effect = lower value 0.987 | S. cerevisiae deletion strains, locus YER155C, strain BEM2, stronger effect = lower value 1.02 | S. cerevisiae deletion strains, locus YER167W, strain BCK2, stronger effect = lower value 1.01 | S. cerevisiae deletion strains, locus YGL078C, strain dbp3, stronger effect = lower value 1.01 | S. cerevisiae deletion strains, locus YGL086W, strain mad1, stronger effect = lower value 0.988 | S. cerevisiae deletion strains, locus YGL248W, strain PDE1, stronger effect = lower value 1.01 | S. cerevisiae deletion strains, locus YGR078C, strain PAC10, stronger effect = lower value 1.02 | S. cerevisiae deletion strains, locus YGR135W, strain pre9, stronger effect = lower value 0.995 | S. cerevisiae deletion strains, locus YGR229C, strain SMI1, stronger effect = lower value 1.01 | S. cerevisiae deletion strains, locus YGR252W, strain gcn5, stronger effect = lower value 0.922 | S. cerevisiae deletion strains, locus YHR030C, strain SLT2, stronger effect = lower value 1.01 | S. cerevisiae deletion strains, locus YHR079C, strain IRE1 (second series), stronger effect = lower value 0.992 | S. cerevisiae deletion strains, locus YHR094C, strain hxt1, stronger effect = lower value 0.991 | S. cerevisiae deletion strains, locus YHR129C, strain ARP1, stronger effect = lower value 1.01 | S. cerevisiae deletion strains, locus YHR200W, strain rpn10, stronger effect = lower value 0.997 | S. cerevisiae deletion strains, locus YIL066C, strain RNR3, stronger effect = lower value 1 | S. cerevisiae deletion strains, locus YIL073C, strain SPO22, stronger effect = lower value 0.958 | S. cerevisiae deletion strains, locus YIL125W, strain kgd1, stronger effect = lower value 1.01 | S. cerevisiae deletion strains, locus YIR030C, strain dcg1, stronger effect = lower value 0.998 | S. cerevisiae deletion strains, locus YJL095W, strain BCK1, stronger effect = lower value 1 | S. cerevisiae deletion strains, locus YJL134W, strain LCB3, stronger effect = lower value 1.01 | S. cerevisiae deletion strains, locus YJL168C, strain set2, stronger effect = lower value 0.993 | S. cerevisiae deletion strains, locus YJL187C, strain SWE1 (second series), stronger effect = lower value 1.02 | S. cerevisiae deletion strains, locus YJR043C, strain POL32, stronger effect = lower value 0.987 | S. cerevisiae deletion strains, locus YJR075W, strain HOC1, stronger effect = lower value 1.02 | S. cerevisiae deletion strains, locus YKL009W, strain mrt4, stronger effect = lower value 0.994 | S. cerevisiae deletion strains, locus YKL068W, stronger effect = lower value 0.994 | S. cerevisiae deletion strains, locus YKL085W, strain MDH1 (second series), stronger effect = lower value 0.997 | S. cerevisiae deletion strains, locus YKL085W, strain MDH1, stronger effect = lower value 0.997 | S. cerevisiae deletion strains, locus YKL190W, strain CNB1, stronger effect = lower value 1.01 | S. cerevisiae deletion strains, locus YKR001C, strain vps1, stronger effect = lower value 0.997 | S. cerevisiae deletion strains, locus YLR039C, strain RIC1, stronger effect = lower value 1.01 | S. cerevisiae deletion strains, locus YLR058C, strain SHM2, stronger effect = lower value 1.01 | S. cerevisiae deletion strains, locus YLR102C, strain apc9, stronger effect = lower value 1 | S. cerevisiae deletion strains, locus YLR262C, strain YPT6, stronger effect = lower value 0.979 | S. cerevisiae deletion strains, locus YLR268W, strain sec22, stronger effect = lower value 0.984 | S. cerevisiae deletion strains, locus YLR330W, strain CHS5, stronger effect = lower value 1.01 | S. cerevisiae deletion strains, locus YLR342W, strain FKS1 (second series), stronger effect = lower value 0.978 | S. cerevisiae deletion strains, locus YLR371W, strain rom2, stronger effect = lower value 1 | S. cerevisiae deletion strains, locus YLR418C, strain cdc73, stronger effect = lower value 0.995 | S. cerevisiae deletion strains, locus YML016C, strain PPZ1, stronger effect = lower value 1.01 | S. cerevisiae deletion strains, locus YML032C, strain rad52, stronger effect = lower value 0.972 | S. cerevisiae deletion strains, locus YML124C, strain tub3, stronger effect = lower value 0.996 | S. cerevisiae deletion strains, locus YMR078C, strain ctf18, stronger effect = lower value 0.989 | S. cerevisiae deletion strains, locus YMR223W, strain ubp8, stronger effect = lower value 0.976 | S. cerevisiae deletion strains, locus YMR263W, strain SAP30, stronger effect = lower value 1.03 | S. cerevisiae deletion strains, locus YMR307W, strain GAS1, stronger effect = lower value 1.04 | S. cerevisiae deletion strains, locus YNL067W, strain RPL9B, stronger effect = lower value 1.02 | S. cerevisiae deletion strains, locus YNL128W, strain TEP1, stronger effect = lower value 1.03 | S. cerevisiae deletion strains, locus YNL153C, strain GIM3, stronger effect = lower value 1.03 | S. cerevisiae deletion strains, locus YNL233W, strain BNI4, stronger effect = lower value 1.04 | S. cerevisiae deletion strains, locus YNL250W, strain rad50, stronger effect = lower value 0.992 | S. cerevisiae deletion strains, locus YNL271C, strain bni1, stronger effect = lower value 0.998 | S. cerevisiae deletion strains, locus YNL298W, strain CLA4, stronger effect = lower value 1.01 | S. cerevisiae deletion strains, locus YNL307C, strain MCK1, stronger effect = lower value 0.983 | S. cerevisiae deletion strains, locus YNL322C, strain KRE1, stronger effect = lower value 1.01 | S. cerevisiae deletion strains, locus YNR052C, strain pop2, stronger effect = lower value 0.978 | S. cerevisiae deletion strains, locus YOL006C, strain TOP1, stronger effect = lower value 1.01 | S. cerevisiae deletion strains, locus YOL012C, strain htz1 0.999 | S. cerevisiae deletion strains, locus YOL147C, strain pex11, stronger effect = lower value 0.996 | S. cerevisiae deletion strains, locus YOR061W, strain CKA2, stronger effect = lower value 1.01 | S. cerevisiae deletion strains, locus YOR069W, strain VPS5, stronger effect = lower value 1.01 | S. cerevisiae deletion strains, locus YOR136W, strain idh2, stronger effect = lower value 0.99 | S. cerevisiae deletion strains, locus YOR144C, strain elg1, stronger effect = lower value 0.997 | S. cerevisiae deletion strains, locus YOR184W, strain ser1, stronger effect = lower value 0.966 | S. cerevisiae deletion strains, locus YOR316C, strain cot1, stronger effect = lower value 0.997 | S. cerevisiae deletion strains, locus YPL055C, strain LGE1, stronger effect = lower value 1.06 | S. cerevisiae deletion strains, locus YPL241C, strain CIN2, stronger effect = lower value 1.01 | S. cerevisiae deletion strains, locus YPR119W, strain clb2, stronger effect = lower value 0.999 | S. cerevisiae deletion strains, locus YPR141C, strain kar3, stronger effect = lower value 0.987 | S. cerevisiae deletion strains, locus YPR163C, strain tif3, stronger effect = lower value 1 | S. cerevisiae deletion strains, locus YPR167C, strain met16, stronger effect = lower value 0.99 | S. cerevisiae deletion strains, strain wtn01, stronger effect = lower value 1.02 | S. cerevisiae strains, strain wild type, stronger effect = lower value 1.01
